Experimental findings from PubChem BioAssay AID932 (The Scripps Research Institute Molecular Screening Center, 2007) are described below.

Screen size: about 200,000 compounds; about 5,100 (2.5%) were called active. The entries come from a sample that favours actives as a whole. A number with no mark means an inactive call.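 How the source made its calls: active means activation above the screen-wide mean activation plus 3 SD (cut at about 130% in these data); inactive means the rest.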

The nature of the test: potentiators of IFN-gamma driven STAT1 reporter – cell-based, HTS, luciferase reporter, primary screen (AID 932).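 Further: raw ratio to IFN-gamma control signal so 100% means no change and 0% no light.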 The conditions noted are these: NIH 3T3 STAT1-luciferase reporter, luminescence, at 5.5 µM, active compounds read high, 100% = IFN-gamma alone, no compound.
On to `COC(C(=O)Nc1ccc(S(=O)(=O)Nc2ccc(C)c(C)c2)cc1)c1ccccc1` (stereo not drawn), for which the activation (% of control) was 108%.

On to `CCc1ccc(NC2Nc3cc(C)nn3S2)cc1` (stereo not drawn), for which the activation (% of control) is 171% (active). Then `CN(C)CCCN1C(=O)CSC1c1ccc([N+](=O)[O-])cc1` (stereo not drawn), with 95%; and `O=[N+]([O-])c1ccc(NCCCO)c(C(F)(F)F)c1`, with 105%; and `CCOc1ccc(CCN2C(=O)c3cccnc3C2=O)cc1OCC`, with 96.9%.

As to `Cc1ccc(C2NC(C(=O)O)CS2)cc1` (stereo not drawn), the activation (% of control) is 106%.

For `O=C(Cn1ncc(N2CCCC2)c(Br)c1=O)c1ccc(Cl)cc1`, the activation (% of control) is 130% (active). Then `COC(=O)c1sc(NC(=O)c2ccc(OC)cc2OC)nc1C`, with 75.1%; and `COc1ccc(-n2c(C)nc3c(cnn3-c3ccccc3)c2=O)cc1`, with 88.7%. The value for `CC1CN(S(=O)(=O)c2ccc(C(=O)NN3CCN(C)CC3)cc2)CC(C)O1` (stereo not drawn) was 100%. For `CN(C)CCn1c(=S)[nH]c2ccc(Cl)cc2c1=O`, the activation (% of control) was 95.1%. The value for `N#CC(=C1SC=CS1)c1nc(-c2ccccc2)cs1` was 133% (active); that for `CC(=O)c1c(C)[nH]c(C(=O)OCC(=O)NCCC(C)C)c1C` was 86.3%; that for `Cc1cc(C2=NNC(=Nc3ccc(S(=O)(=O)N4CCOCC4)cc3)SC2)c(C)n1CC1CCCO1` (stereo not drawn) was 99.8%. Then `COc1ccc(-c2csc(Cc3nc(O)cs3)n2)cc1`, with 221% (active); and `COc1cc(C(=O)N[C@@H](C)C(=O)NCc2ccco2)cc(OC)c1OC`, with 102%. Then `O=C1NC(c2ccc(-c3ccccc3[N+](=O)[O-])o2)C(C(=O)c2ccc(Cl)cc2)C(O)(C(F)(F)F)N1` (stereo not drawn), with 102%.

On to `CS(=O)(=O)N(CC(=O)N1CCCC1)Cc1ccccc1`, for which the activation (% of control) was 98.3%. Take `c1ccc(-c2[nH]ncc2-c2nc3ccccc3[nH]2)cc1`: the activation (% of control) is 89.6%.

Consider `COc1ccc(C2Nc3ccccc3C(=O)N2c2ccc(F)cc2)cc1Cn1nnc2ccccc21` (stereo not drawn), for which the activation (% of control) is 103%. For the molecule `COc1cccc(CC2(CO)CCCN(CC3=Cc4cc(OC)ccc4OC3)C2)c1` (stereo not drawn), the activation (% of control) is 92%. Then `Cc1ccc(-n2c(C)cc(/C=C(\C#N)C(=O)NCC3CCCO3)c2C)cc1` (stereo not drawn), with 140% (active).

In the case of `C=CCC1(CC=C)CCCN1C(=O)CC1C(=O)NCCN1Cc1ccccc1OC` (stereo not drawn), the activation (% of control) is 98.1%.

With `COCc1c(C(=O)OCc2c(C)noc2C)oc2ccccc12`, the activation (% of control) is 100%. With `O=C(Nc1ccc(C(=O)O)cc1)/C(=C/c1ccc([N+](=O)[O-])cc1)NC(=O)c1ccccc1`, the activation (% of control) was 94.6%.

As for `O=C(c1ccc(F)cc1)N1CCCC(c2nc(-c3cccs3)no2)C1` (stereo not drawn), the activation (% of control) is 96.9%.

Take `Cn1cc(/C=C/c2nc3ccccc3c(=O)n2-c2cccc([N+](=O)[O-])c2)c2ccccc21`: the activation (% of control) was 85.4%. As to `c1ccc2[nH]c(NCCN3CCOCC3)nc2c1`, the activation (% of control) is 99.9%. The value for `CC(=NCC1CCCO1)c1c(O)[nH]c(=O)[nH]c1=O` (stereo not drawn) was 106%; that for `COc1ccc(NC(=O)Nc2ccc3nc(C)c(C)nc3c2)cc1` was 103%; that for `Clc1cccc(N=C2NN=C(c3ccc4c(c3)OCCO4)CS2)c1` was 148% (active). Take `NC(=S)N/N=C/c1ccc([N+](=O)[O-])cc1`: the activation (% of control) is 121%.

Turning to `COC(=O)c1cc(NC(=O)C2C3C=CC(C3)C2C(=O)O)cc(C(=O)OC)c1` (stereo not drawn), the activation (% of control) is 101%. Then `CCOC(=O)c1sc(=NC(=O)/C=C/c2cccs2)n(C)c1C`, with 140% (active); and `Cc1ccnc(N2CCCC(C(=O)Nc3cc(F)ccc3C)C2)n1` (stereo not drawn), with 104%. The value for `Cc1c(/C=N/N2C(=O)C3C4C=CC(C4)C3C2=O)c2ccccc2n1C` (stereo not drawn) was 90.4%; that for `O=C(Nc1ccc(Br)cn1)c1ccc([N+](=O)[O-])cc1Cl` was 142% (active); that for `COc1ccc(-n2cnc3cc(NCc4ccco4)ccc32)cc1` was 137% (active). For the molecule `COc1cccc(CNC(=O)CCN2C(=S)NC(C)(C)CC2C)c1` (stereo not drawn), the activation (% of control) is 100%. Then `Cc1ccc(-c2csc(NC(=O)c3cccs3)n2)cc1`, with 123%. Then `c1ccc2[nH]c(-c3nc4ccccc4[nH]3)nc2c1`, with 146% (active); and `Cc1ccc(C(=O)N/C(=C\c2cccs2)C(=O)NCCc2ccccn2)cc1C`, with 103%.

`N=c1c2c(-c3ccccc3)c(-c3ccccc3)n(Cc3ccccc3)c2ncn1CCCO`: the activation (% of control) is 102%.

As to `CCNC(=O)N1c2ccccc2Sc2ccccc21`, the activation (% of control) is 98%. The value for `CCOc1cccc(C(=O)Nc2cccnc2)c1` was 101%; that for `COc1ccccc1Cn1c(C)nnc1-c1cnn(C)c1N` was 93.2%.

In the case of `CC(C)c1ccc(C(=O)NCCCc2ccccc2)cc1`, the activation (% of control) was 131% (active).

Consider `Cc1cccc(NC(=O)Nc2ccc3c(c2)OCO3)n1`, for which the activation (% of control) is 168% (active).

As for `Cc1nonc1C1CCCN1Cc1nc(-c2ccc(F)cc2F)oc1C` (stereo not drawn), the activation (% of control) is 96%. `CN(Cc1cccc2ncccc12)C(=O)CC1C(=O)NCCN1Cc1ccc(F)cc1` (stereo not drawn): the activation (% of control) was 98.1%. In the case of `N#Cc1ccccc1NC(=O)COc1c(Br)cc(Br)c2cccnc12`, the activation (% of control) was 77.3%. As for `CNC(=S)Nc1ccc([N+](=O)[O-])cc1`, the activation (% of control) was 96.9%. The value for `CC(C)CC(=O)N/C(N)=N/c1nc2ccccc2s1` was 123%; that for `O=C(NNC(=O)C1C2CCC(C2)C1C(=O)O)c1ccc(Cl)cc1` (stereo not drawn) was 110%. Then `COC(=O)c1c(C)[nH]c(C(=O)/C=C/c2ccc(Cl)cc2)c1C`, with 98.9%; and `CSCCC(=O)N1CCCC(CNC(=O)c2ccccc2Cl)C1` (stereo not drawn), with 96.7%; and `COCCOC(=O)c1c(C)oc2cc(Br)c(OCC(N)=O)cc12`, with 94.5%. For `Cc1cc(/C=C2/C(=N)N3C(=NC2=O)SN=C3S(C)(=O)=O)c(C)n1-c1ccccc1`, the activation (% of control) was 107%. Regarding `Cc1ccc(C(=O)NC2CCN(C(=O)N3CCOCC3)CC2)cc1`, the activation (% of control) is 98.8%. Then `COc1ccc(-c2csc(NC(=O)COC(=O)c3ccc(Br)o3)n2)cc1`, with 129% (active). Take `COc1cccc(OC)c1C(=O)Nc1ccc(N2CCCCC2)cc1`: the activation (% of control) was 103%. The value for `CCOc1ccc(C(C)=O)cc1CSc1nnc(-c2ccncc2)n1CCOC` was 99.7%. The value for `Cc1oc2cc([N+](=O)[O-])c(O)c([N+](=O)[O-])c2c1C(=O)c1ccc(Br)cc1` was 94%. For `CCOC(=O)c1ccc[n+](CC(=O)Nc2ccccc2OC(F)F)c1`, the activation (% of control) was 98.5%. With `O=C(NC1CCCC1)C(NS(=O)(=O)c1ccc(Br)s1)c1ccccc1` (stereo not drawn), the activation (% of control) is 94.7%. The value for `COc1ccc(NC(=O)CN2C(=O)C(c3ccccc3)=NC23CCCCCC3)cc1OC` was 104%; that for `Cc1cc(C)c2nc(NC(=O)C3CCCO3)sc2c1` (stereo not drawn) was 151% (active). Then `Cc1nc([N+](=O)[O-])cn1CC(=O)Nc1ccc2c(c1)OCO2`, with 101%; and `O=C(c1ccc2c(c1)N(Cc1ccc(F)cc1)C(=O)c1ccccc1S2(=O)=O)N1CCN(c2ccccn2)CC1`, with 97.5%; and `c1ccc(Nc2nc(-c3ccncc3)cs2)nc1`, with 193% (active). Then `Cc1cccc(NC(=O)c2ccc3ccccc3n2)n1`, with 131% (active). Take `NC(=O)c1ccccc1N=Cc1ccc2ccccc2c1`: the activation (% of control) is 124%. In the case of `CCOC(=O)c1ccc(NC(=O)c2cc(=O)[nH]c3ccccc23)cc1`, the activation (% of control) is 102%. The value for `CC1CN/C(=C\C(=O)c2ccc(Br)cc2)C(=O)N1` (stereo not drawn) was 172% (active); that for `CC(=O)NCC(=O)N1CCCC(C(=O)c2ccc3c4c(cccc24)CC3)C1` (stereo not drawn) was 99.2%. Then `O=C(OCC(=O)N1CCCC1)c1ccco1`, with 104%. The value for `Cc1cccc(N=Nc2c(O)[nH]c3ccc(F)cc23)c1` was 161% (active). Take `CCOC(=O)N1CCN(C(=S)Nc2ccc(C)cc2C)CC1`: the activation (% of control) is 96.2%. Take `Clc1ccc(-c2nnc(SCc3nc4ccccc4s3)o2)cc1`: the activation (% of control) is 122%. Then `C/C(CC(=O)Nc1ccc(C)cc1C)=N\NC(=O)C(C)C`, with 102%; and `COc1ccc(CNC(=O)CN2CCC(n3nnc4cc(F)ccc43)CC2)cc1`, with 88.1%; and `c1csc(-c2nc(-c3ccncc3)no2)c1`, with 130% (active).

For the molecule `COc1ccccc1CNC(=O)c1ccc(SC)cc1OC`, the activation (% of control) was 109%. As for `O=C(NCCN1C(=O)S/C(=C\c2cccnc2)C1=O)c1cccc(OC(F)F)c1`, the activation (% of control) was 101%. Then `O=C(NCc1cccnc1)c1cccc(-c2cc3ccccc3oc2=O)c1`, with 97.6%; and `CC[N+]1(CC)CC2=Cc3ccccc3CC2C1` (stereo not drawn), with 106%.

For the molecule `C/C(=N\OC(=O)c1ccccc1)c1c(C)nc2cc(C)ccn12`, the activation (% of control) is 99.5%.

Turning to `Cc1ccc(NC(=S)NC(=O)c2ccc(-c3ccccc3)cc2)cc1`, the activation (% of control) is 98.2%. The value for `COc1ccc2c(c1)CCc1c(C(=O)Nc3c(C)n(C)n(-c4ccccc4)c3=O)noc1-2` was 106%; that for `CCCN(C(=O)CSc1nnnn1C)c1c(N)n(Cc2ccccc2)c(=O)[nH]c1=O` was 101%. The value for `COc1ccc(/C=N/NC(=O)Cn2cc(C(F)(F)F)ccc2=O)cc1` was 97.9%; that for `CCC(C)(C)C1CCC(=NNC(=O)c2ccc(Br)o2)CC1` (stereo not drawn) was 129% (active); that for `Cc1cc(NS(=O)(=O)c2ccc(NC(=O)c3cccc(OC(F)F)c3)cc2)nc(C)n1` was 105%. For `CCOc1ccc2cc(C#N)c(SCC(=O)OC)nc2c1`, the activation (% of control) is 150% (active).

On to `O=C(CCn1c(SCC(=O)c2ccccc2)nc2ccccc2c1=O)NCc1ccc(F)cc1`, for which the activation (% of control) is 94.6%.

In the case of `Fc1cc(F)c2nc(N3CCOCC3)sc2c1`, the activation (% of control) is 122%.

As to `CCOc1ccc(OCc2cccc(C(=O)N(CC)CC)c2)cc1`, the activation (% of control) was 43.9%.

Take `CC(=O)OC(COc1ccc(F)cc1)Cn1cnc2ccccc21` (stereo not drawn): the activation (% of control) is 103%. Then `Cc1ccc(NC(=O)OCc2cncs2)cc1`, with 118%. Consider `CCC(CC)c1nnc(NC(=O)c2nn(C)c(=O)c3ccccc23)s1`, for which the activation (% of control) is 102%. The value for `COc1ccc(/C=C/C(=O)Nc2ccc3c(c2)OCCO3)cc1OC` was 96.8%; that for `CN(C(=O)c1ccccn1)c1nnc(-c2ccccn2)s1` was 142% (active); that for `CC(=O)Nc1ccc(OCC(=O)NCc2ccc(C)cc2)cc1` was 95.8%.
